According to PubChem BioAssay AID1159580 (chemical genetic matrix, 2015):
The campaign covered roughly 5,500 compounds. About 2,000 (36%) were called active. Roughly 18% stayed inconclusive and do not appear here. Cut-off read from the data, not from the text of the source: active = normalized growth mostly below about 0.91 (no sharp cut-off); inconclusive = no clear call, values can overlap the other calls; inactive = mostly above about 0.92. The list shows a part of the results.

Assay: chemical genetic growth profiling, strain panel (AID 1159580);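 note: tested at 20 µM; growth read once vehicle control cultures reached saturation at 30 °C; 1 = growth at the plate median or of vehicle wells; lower values mean less growth of the strain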
Settings: growth OD

Measured: normalized growth

COC(=O)C[C@H]1C(C)(C)[C@@H](OC(C)=O)[C@@H]2CC3=C4CC(=O)O[C@@H](c5ccoc5)[C@]4(C)CCC3[C@@]1(C)C2=O (some centres not stated)
inactive: S. cerevisiae deletion strains, locus YJR066W, strain TOR1, stronger effect = lower value 0.954 | S. cerevisiae deletion strains, locus YJR075W, strain HOC1, stronger effect = lower value 0.997 | S. cerevisiae deletion strains, locus YKL009W, strain mrt4, stronger effect = lower value 0.986 | S. cerevisiae deletion strains, locus YKL068W, stronger effect = lower value 1 | S. cerevisiae deletion strains, locus YKL085W, strain MDH1 (second series), stronger effect = lower value 0.993 | S. cerevisiae deletion strains, locus YKL085W, strain MDH1, stronger effect = lower value 0.993 | S. cerevisiae deletion strains, locus YKL160W, strain elf1, stronger effect = lower value 1.02 | S. cerevisiae deletion strains, locus YKR001C, strain vps1, stronger effect = lower value 1.01 | S. cerevisiae deletion strains, locus YKR026C, strain gcn3, stronger effect = lower value 0.992 | S. cerevisiae deletion strains, locus YKR091W, strain srl3, stronger effect = lower value 0.996 | S. cerevisiae deletion strains, locus YLL001W, strain dnm1, stronger effect = lower value 0.949 | S. cerevisiae deletion strains, locus YLL026W, stronger effect = lower value 0.998 | S. cerevisiae deletion strains, locus YLL041C, strain sdh2, stronger effect = lower value 0.997 | S. cerevisiae deletion strains, locus YLR027C, strain aat2, stronger effect = lower value 0.998 | S. cerevisiae deletion strains, locus YLR039C, strain RIC1, stronger effect = lower value 0.993 | S. cerevisiae deletion strains, locus YLR058C, strain SHM2, stronger effect = lower value 1 | S. cerevisiae deletion strains, locus YLR102C, strain apc9, stronger effect = lower value 1.01 | S. cerevisiae deletion strains, locus YLR113W, strain HOG1, stronger effect = lower value 1.03 | S. cerevisiae deletion strains, locus YLR221C, strain rsa3, stronger effect = lower value 0.961 | S. cerevisiae deletion strains, locus YLR258W, strain gsy2, stronger effect = lower value 1.01 | S. cerevisiae deletion strains, locus YLR262C, strain YPT6 (second series), stronger effect = lower value 1.02 | S. cerevisiae deletion strains, locus YLR268W, strain sec22, stronger effect = lower value 0.993 | S. cerevisiae deletion strains, locus YLR320W, strain mms22, stronger effect = lower value 0.978 | S. cerevisiae deletion strains, locus YLR330W, strain CHS5, stronger effect = lower value 1 | S. cerevisiae deletion strains, locus YLR342W, strain FKS1 (second series), stronger effect = lower value 1.02 | S. cerevisiae deletion strains, locus YLR342W, strain FKS1, stronger effect = lower value 1.02 | S. cerevisiae deletion strains, locus YLR357W, strain rsc2, stronger effect = lower value 1.01 | S. cerevisiae deletion strains, locus YLR370C, strain arc18, stronger effect = lower value 0.986 | S. cerevisiae deletion strains, locus YLR371W, strain rom2, stronger effect = lower value 0.983 | S. cerevisiae deletion strains, locus YLR384C, strain iki3, stronger effect = lower value 0.985 | S. cerevisiae deletion strains, locus YLR418C, strain cdc73, stronger effect = lower value 1.04 | S. cerevisiae deletion strains, locus YML016C, strain PPZ1, stronger effect = lower value 0.992 | S. cerevisiae deletion strains, locus YML032C, strain rad52, stronger effect = lower value 0.974 | S. cerevisiae deletion strains, locus YML120C, strain ndi1, stronger effect = lower value 1.01 | S. cerevisiae deletion strains, locus YML124C, strain tub3, stronger effect = lower value 1.01 | S. cerevisiae deletion strains, locus YMR058W, strain fet3, stronger effect = lower value 0.993 | S. cerevisiae deletion strains, locus YMR078C, strain ctf18, stronger effect = lower value 1.01 | S. cerevisiae deletion strains, locus YMR125W, strain sto1, stronger effect = lower value 1.01 | S. cerevisiae deletion strains, locus YMR129W, stronger effect = lower value 0.988 | S. cerevisiae deletion strains, locus YMR205C, strain PFK2, stronger effect = lower value 1.02 | S. cerevisiae deletion strains, locus YMR223W, strain ubp8, stronger effect = lower value 0.998 | S. cerevisiae deletion strains, locus YMR231W, strain pep5, stronger effect = lower value 0.998 | S. cerevisiae deletion strains, locus YMR263W, strain SAP30, stronger effect = lower value 1.01 | S. cerevisiae deletion strains, locus YMR307W, strain GAS1, stronger effect = lower value 0.927 | S. cerevisiae deletion strains, locus YNL067W, strain RPL9B, stronger effect = lower value 1.01 | S. cerevisiae deletion strains, locus YNL071W, strain lat1, stronger effect = lower value 1 | S. cerevisiae deletion strains, locus YNL128W, strain TEP1, stronger effect = lower value 0.99 | S. cerevisiae deletion strains, locus YNL153C, strain GIM3, stronger effect = lower value 1.02 | S. cerevisiae deletion strains, locus YNL183C, strain NPR1, stronger effect = lower value 0.958 | S. cerevisiae deletion strains, locus YNL209W, strain ssb2, stronger effect = lower value 1 | S. cerevisiae deletion strains, locus YNL233W, strain BNI4, stronger effect = lower value 1.01 | S. cerevisiae deletion strains, locus YNL248C, strain rpa49, stronger effect = lower value 0.961 | S. cerevisiae deletion strains, locus YNL250W, strain rad50, stronger effect = lower value 1 | S. cerevisiae deletion strains, locus YNL271C, strain bni1, stronger effect = lower value 0.982 | S. cerevisiae deletion strains, locus YNL298W, strain CLA4, stronger effect = lower value 1.01 | S. cerevisiae deletion strains, locus YNL307C, strain MCK1, stronger effect = lower value 1.01 | S. cerevisiae deletion strains, locus YNL322C, strain KRE1 (second series), stronger effect = lower value 1.01 | S. cerevisiae deletion strains, locus YNR049C, strain mso1, stronger effect = lower value 0.994 | S. cerevisiae deletion strains, locus YNR052C, strain pop2, stronger effect = lower value 1.01 | S. cerevisiae deletion strains, locus YOL012C, strain htz1 1.31 | S. cerevisiae deletion strains, locus YOL147C, strain pex11, stronger effect = lower value 0.999 | S. cerevisiae deletion strains, locus YOR001W, strain rrp6, stronger effect = lower value 0.939 | S. cerevisiae deletion strains, locus YOR061W, strain CKA2, stronger effect = lower value 0.995 | S. cerevisiae deletion strains, locus YOR069W, strain VPS5, stronger effect = lower value 1 | S. cerevisiae deletion strains, locus YOR070C, strain gyp1, stronger effect = lower value 0.991 | S. cerevisiae deletion strains, locus YOR080W, strain dia2, stronger effect = lower value 0.987 | S. cerevisiae deletion strains, locus YOR083W, strain WHI5, stronger effect = lower value 1.02 | S. cerevisiae deletion strains, locus YOR106W, strain vam3, stronger effect = lower value 1.02 | S. cerevisiae deletion strains, locus YOR136W, strain idh2, stronger effect = lower value 0.987 | S. cerevisiae deletion strains, locus YOR144C, strain elg1, stronger effect = lower value 0.998 | S. cerevisiae deletion strains, locus YOR184W, strain ser1, stronger effect = lower value 0.987 | S. cerevisiae deletion strains, locus YOR231W, strain MKK1, stronger effect = lower value 0.988 | S. cerevisiae deletion strains, locus YOR265W, strain rbl2, stronger effect = lower value 1 | S. cerevisiae deletion strains, locus YOR270C, strain vph1, stronger effect = lower value 0.888 | S. cerevisiae deletion strains, locus YOR290C, strain snf2, stronger effect = lower value 1.03 | S. cerevisiae deletion strains, locus YOR316C, strain cot1, stronger effect = lower value 1.01 | S. cerevisiae deletion strains, locus YPL051W, strain arl3, stronger effect = lower value 1 | S. cerevisiae deletion strains, locus YPL078C, strain atp4, stronger effect = lower value 1.01 | S. cerevisiae deletion strains, locus YPL106C, strain sse1, stronger effect = lower value 1.04 | S. cerevisiae deletion strains, locus YPL240C, strain hsp82, stronger effect = lower value 1 | S. cerevisiae deletion strains, locus YPL256C, strain CLN2, stronger effect = lower value 0.983 | S. cerevisiae deletion strains, locus YPR119W, strain clb2, stronger effect = lower value 0.996 | S. cerevisiae deletion strains, locus YPR141C, strain kar3, stronger effect = lower value 1 | S. cerevisiae deletion strains, locus YPR163C, strain tif3, stronger effect = lower value 1 | S. cerevisiae deletion strains, locus YPR167C, strain met16, stronger effect = lower value 0.995 | S. cerevisiae deletion strains, strain wtn01, stronger effect = lower value 0.978 | S. cerevisiae strains, strain wild type, stronger effect = lower value 0.997
